Screening results as filed in PubChem BioAssay.
TLR9-MyD88 inh = inhibitors of TLR9-MyD88 association in cells, primary screen, cell-based, CHO, BLA complementation, fluorescence; Toll-like receptor 9 (Homo sapiens) + Myeloid differentiation primary response protein …; CCF4 FRET ratio; inhibition, % at 4.98 µM; 340,000 compounds, 0.21% hits; AID 504734, 2011;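 active means inhibition above the mean over all tested compounds plus 3 SD, cut at about 21% in these data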
IDE act = human IDE activators in live cells, primary screen, fluorescence polarization, HEK cells, FAbeta-B substrate | FAbeta-B cleavage; 0% vehicle, 100% cell-free pure enzyme wells | activation, % at 5.96 µM | 340,000 compounds, 0.073% hits | AID 493087, 2011;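 active means activation above the mean of all tested compounds plus 3 SD, set per screening campaign, cut at about 17% in these data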
TLR4-MyD88 BLA = inhibitors of TLR4-MyD88 association in cells, primary screen, cell-based, HeLa CL3-4, BLA complementation, FRET ratio. Toll-like receptor 4 (Homo sapiens) + Myeloid differentiation primary response protein …. HeLa CL3-4 TLR4/MyD88 BLA complementation. inhibition, % at 8.4 µM. 200,000 compounds, 0.18% hits; in the data active means inhibition above about 25%
NOD2-RIPK2 inh = NOD2-RIPK2 binding disruptors in cells, primary screen, fluorescence, CHO cells, BLA complementation; Receptor-interacting serine/threonine-protein kinase 2 (Homo sapiens), O43353; CCF4 ratio; inhibition, % at 4.98 µM; 360,000 compounds, 0.38% hits; in the data active means inhibition above about 21%
Target sequence (O43353 whole entry, looked up): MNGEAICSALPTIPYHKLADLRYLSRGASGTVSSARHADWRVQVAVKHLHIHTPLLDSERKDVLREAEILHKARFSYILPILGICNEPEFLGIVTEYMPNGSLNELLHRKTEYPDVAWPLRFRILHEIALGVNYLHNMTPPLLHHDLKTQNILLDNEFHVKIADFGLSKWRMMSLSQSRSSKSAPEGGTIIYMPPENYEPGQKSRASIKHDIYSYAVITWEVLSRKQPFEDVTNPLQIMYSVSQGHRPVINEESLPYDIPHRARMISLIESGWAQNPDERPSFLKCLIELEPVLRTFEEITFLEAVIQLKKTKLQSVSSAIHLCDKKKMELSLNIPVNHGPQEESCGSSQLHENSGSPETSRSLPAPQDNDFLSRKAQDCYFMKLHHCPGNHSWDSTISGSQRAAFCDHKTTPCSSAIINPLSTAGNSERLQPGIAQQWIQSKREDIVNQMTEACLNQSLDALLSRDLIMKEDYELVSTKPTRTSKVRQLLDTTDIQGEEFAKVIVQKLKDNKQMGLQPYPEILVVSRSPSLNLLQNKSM
IDE cell inh = human IDE inhibitors in live cells, primary screen, fluorescence polarization, HEK cells, FAbetaB substrate. inhibition, % at 5.59 µM. 320,000 compounds, 0.41% hits. FAbetaB cleavage. AID 434962, 2010. Insulin-degrading enzyme (Homo sapiens), P14735;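 active means percent inhibition above the average of all tested compounds plus 3 SD, set per screening campaign, cut at about 16% in these data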;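 further: IDE supplied by intact live HEK cells; FP after avidin binding of uncleaved biotin substrate so inhibition keeps polarization high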
NOD2 RIPK2 conf = NOD2-RIPK2 binding disruptors, retest, confirmation, fluorescence, CHO cells, BLA complementation, triplicate. 1,200 compounds, 70% hits. CCF4 FRET. inhibition, % at 4.98 µM. shares compounds with NOD2-RIPK2 inh. AID 624370, 2012;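 active means mean inhibition across replicates above a set limit taken from the earlier primary screen, cut at about 21% in these data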
BLA counter = hits BLA reporter in NOD2-RIPK2 inhibitor counterscreen; AID 624371; inhibition, % at 4.98 µM; shares compounds with NOD2-RIPK2 inh; 1,200 compounds, 57% hits; CHO BLA reporter, CCF4 FRET ratio;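 active means mean inhibition above the low-control mean inhibition plus three low-control SD, cut at about 11% in these data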
A number is an active result; . = inactive; / = no result given. Most compounds without a hit are left out; they make up all but 0.86% or so of the library.

SMILES | TLR9-MyD88 inh | IDE act | TLR4-MyD88 BLA | NOD2-RIPK2 inh | IDE cell inh | NOD2 RIPK2 conf | BLA counter
CSc1nc(N)n(-c2cc(C(F)(F)F)ccn2)n1 | . | . | / | . | . | / | /
COc1ccc(CC2C(=O)NC(C)C(=O)N(C)C3Cc4ccc(cc4)Oc4cc(ccc4O)CC(C(=O)NC(C)C(=O)NC(C)C(=O)N2C)N(C)C3=O)cc1 (stereo not drawn) | . | . | / | 22 | / | 26 | .
Cc1cc([N+](=O)[O-])nn1CC(=O)NCCCN1CCOCC1 | . | . | / | . | . | / | /
OCCNc1ncnc2c1cnn2Cc1ccccc1 | . | . | / | . | / | / | /
CCOc1ccc(CNC(=O)c2ccc(Sc3ccc(Cl)cc3)c(NC(C)=O)c2)cc1 | . | . | . | 33 | . | . | .
COc1cc(C(=O)NCCC2=CCCCC2)ccc1OC1CCN(C(C)=O)CC1 | . | . | / | . | . | / | /
O=C(COc1ccc(S(=O)(=O)N2CCOCC2)cc1Cl)NCC1CCCO1 (stereo not drawn) | . | . | / | 46 | . | . | .
Cc1cc(OCC(=O)Nc2cccc(S(=O)(=O)NC3=NCCCCC3)c2)ccc1Cl | . | . | . | 40 | . | . | .
CC(C)CCNC(=O)c1ccc2nc[nH]c2c1 | . | . | . | . | . | / | /
COc1ccc(N2CCN(CC(=O)Nc3ccc(C)cc3Br)CC2)cc1 | . | . | / | 26 | / | . | .
O=C(Nc1nc(-c2nc3ccccc3s2)cs1)c1ccc(S(=O)(=O)N2CCOCC2)cc1 | . | . | . | . | . | / | /
N#Cc1cc(Oc2cccc3cccnc23)c(-n2nnc3ccccc32)cc1C#N | . | . | . | 70 | . | . | .
CCOc1ccc(/C=C/C(=O)c2c(O)c3ccccc3oc2=O)cc1 | . | . | . | . | . | / | /
O=C(NC1CCCCC1)c1cnn2c(C(F)(F)F)cc(-c3ccco3)nc12 | . | . | . | 24 | . | . | .
O=C(NNC1CC(=O)N(c2ccc3c(c2)OCCO3)C1=O)c1ccc(Cl)cc1 (stereo not drawn) | . | . | . | . | . | / | /
O=C(Nc1ccc2ccccc2c1)C(c1ccccc1)n1c(=O)c(-c2cc3ccccc3[nH]2)nc2ccccc21 (stereo not drawn) | / | / | / | 47 | / | 42 | 66
COc1ccc(CC(=O)Nc2ccc(-c3cn4ccc(C)cc4n3)cc2)cc1 | . | . | . | 23 | . | . | .
COc1ccc(N2CCN(CC(=O)Nc3ccc(C)cc3)CC2)cc1 | . | . | / | . | . | / | /
CCCN1C(=O)c2cccc3c(N4CCCCC4)ccc(c23)C1=O | . | . | . | . | . | / | /
COc1ccc(-c2nc(CS(=O)CC(=O)NC3CCCc4ccccc43)c(C)o2)cc1OC (stereo not drawn) | . | . | . | 27 | . | . | .
Cc1ccc(N2C(=O)NC(NS(=O)(=O)c3ccccc3)(C(F)(F)F)C2=O)cc1 (stereo not drawn) | . | . | / | . | . | / | /
C=C(CN(C)C)C(=O)c1ccc(OC2OC(COC(C)=O)C(OC(C)=O)C(OC(C)=O)C2OC(C)=O)cc1 (stereo not drawn) | . | . | / | 27 | / | 74 | 24
CCc1nnc(NC(=O)c2nc(S(=O)(=O)Cc3ccc(C)cc3)ncc2Cl)s1 | . | . | / | 26 | . | 34 | 22
Cc1cccc(C)c1NC(=O)C(c1ccccc1)n1c(=O)c(-c2ccccc2)nc2ccccc21 (stereo not drawn) | / | / | / | . | / | / | /
O=[N+]([O-])/C=C\c1ccc(N2CCCC2)c(F)c1 | . | . | . | 31 | / | 77 | 22
SMILES | TLR9-MyD88 inh | IDE act | TLR4-MyD88 BLA | NOD2-RIPK2 inh | IDE cell inh | NOD2 RIPK2 conf | BLA counter
O=[N+]([O-])c1ccc(Sc2nc3ccccc3o2)c([N+](=O)[O-])c1 | . | . | . | 30 | . | 60 | .
Cc1ccc(C)c(Cn2c3ccccc3c3cnn(CC(=O)NCCCN4CCCCC4)c(=O)c32)c1 | . | . | / | 21 | . | . | .
COc1ccc([N+](=O)[O-])cc1NC(=O)Cc1noc2ccccc12 | . | . | . | . | . | / | /
O=c1c2[nH]c3ccccc3c2ncn1CCC1=CCCCC1 | . | . | . | . | . | / | /
O=C(/C=C/c1cccnc1)/C=C/c1cccnc1 | . | . | / | 23 | / | 48 | .
CCN(c1ccccc1)S(=O)(=O)c1ccc2c(c1)C(C)(C)C(=O)N2C | . | . | / | . | . | / | /
CCc1ccc2nc(N(CCCN(C)C)C(=O)c3ccc(S(=O)(=O)N4CCc5ccccc5C4)cc3)sc2c1 | . | . | / | 22 | . | 23 | .
Cc1ccc(Nc2nc(N)c([N+](=O)[O-])c(NCc3ccco3)n2)cc1 | . | . | . | 25 | . | . | .
CCc1nnc(NC(=O)c2nc(S(=O)(=O)Cc3cccc(C)c3)ncc2Cl)s1 | . | . | / | 34 | . | 28 | 19
Cc1cccc(C)c1NC(=O)C(c1ccncc1)n1c(=O)c(-c2cc3ccccc3[nH]2)nc2ccccc21 (stereo not drawn) | / | / | / | 47 | / | 44 | 63
Cc1ccc(N(CC(=O)N/N=C/c2cccs2)S(C)(=O)=O)cc1 | . | . | . | . | . | / | /
CCOc1ccccc1C(=O)NCC(=O)NCC(C)(C)N1CCOCC1 | . | . | / | 29 | . | . | .
Cc1ccc(C(O)(c2ccccc2)c2ccccc2C(C)N(C)C)c(C)c1 (stereo not drawn) | . | . | . | . | . | / | /
Cn1c(/C(C#N)=C/c2cccc(O)c2)nc2ccccc21 | . | . | . | . | . | / | /
COc1ccc(C=NNc2ccc([N+](=O)[O-])cc2S(=O)(=O)Nc2ccccc2C(=O)O)cc1OC | . | . | / | 27 | . | 36 | 36
Cn1c(CS/C(N)=N/N=C/c2ccccc2)c(Br)c(=O)n1-c1ccccc1 | . | . | . | . | . | / | /
Cc1ccc(-n2c(SCC(=O)N3CCOCC3)nnc2-c2cccnc2)cc1 | . | . | . | . | . | / | /
Cc1cccc(C)c1NC(=O)C(c1ccccc1)n1c(=O)c(-c2cc3ccccc3[nH]2)nc2ccccc21 (stereo not drawn) | / | / | / | 47 | / | 45 | 68
CC(C)(C)[C@H](N)C(=O)N[C@H]1CCC2C3CC=C4C[C@@H](O)CC[C@]4(C)C3CC[C@@]21C (stereo partly drawn) | . | . | / | 21 | . | 22 | .
Cc1cccc(C)c1NC(=O)C(c1ccc(C#N)cc1)n1c(=O)c(-c2cc3ccccc3[nH]2)nc2ccccc21 (stereo not drawn) | / | / | / | 58 | / | 55 | 74
